Source: PubChem BioAssay AID1619 (SRMLSC, 2009)
Hit rate of the full screen: of about 220,000 compounds, about 830 (0.38%) were called active.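 How the source made its calls: active means compound inhibiting the enzyme by more than half at any dose during confirmatory dose-response retesting; inconclusive means strong single-dose inhibitors picked by rank but not retested; inactive means the rest.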 A selection follows. Results with a measured potency or affinity are listed apart.

The compounds below were run against Leucine aminopeptidase (Plasmodium falciparum (isolate 3D7)) (UniProt Q8IL11) (assay: P. falciparum M17LAP inhibitors, primary screen, biochemical, fluorogenic H-Leu-NHMec substrate, 1536-well (AID 1619;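 further: plate controls were full reaction with DMSO carrier for no effect and no enzyme background for full effect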)). Settings: recombinant M17LAP, H-Leu-NHMec fluorogenic kinetic assay; at 30 µM; hits give high values.
Sequence of Leucine aminopeptidase (Plasmodium falciparum (isolate 3D7)) (Q8IL11 whole entry, looked up): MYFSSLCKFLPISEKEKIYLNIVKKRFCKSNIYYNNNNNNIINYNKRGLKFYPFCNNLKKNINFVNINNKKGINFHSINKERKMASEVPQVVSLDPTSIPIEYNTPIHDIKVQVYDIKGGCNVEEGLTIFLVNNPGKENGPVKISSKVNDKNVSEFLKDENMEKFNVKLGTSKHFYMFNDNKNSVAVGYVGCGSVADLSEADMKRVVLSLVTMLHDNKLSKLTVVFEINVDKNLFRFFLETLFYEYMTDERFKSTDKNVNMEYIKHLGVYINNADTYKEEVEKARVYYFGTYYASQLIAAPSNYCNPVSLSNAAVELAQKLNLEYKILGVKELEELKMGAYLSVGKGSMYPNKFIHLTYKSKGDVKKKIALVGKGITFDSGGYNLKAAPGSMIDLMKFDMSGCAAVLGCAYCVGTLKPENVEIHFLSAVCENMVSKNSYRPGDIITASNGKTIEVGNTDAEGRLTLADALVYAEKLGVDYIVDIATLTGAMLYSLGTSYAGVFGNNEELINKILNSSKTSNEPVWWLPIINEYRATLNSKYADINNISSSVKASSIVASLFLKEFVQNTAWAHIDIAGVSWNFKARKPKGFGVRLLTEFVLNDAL

inhibition, inactive:
COc1ccc(N2CCN(CCCNC(=O)C3CCC(CNc4nc(=S)[nH]c5ccccc45)CC3)CC2)cc1 (stereo not given) 10.8%
COc1ccccc1N(CC(=O)NCCC1=CCCCC1)S(=O)(=O)c1ccccc1 -1.31%
CC1CN(C2CCN(C(=O)c3ccccc3)CC2)CC(C)O1 (stereo not given) 6.07%
O=C(c1ccccc1F)N(Cc1ccc2c(c1)OCO2)Cc1cc2cc3c(cc2n2nnnc12)OCO3 3.97%
CCN(CC)C(=O)CSc1nc2c(sc(=S)n2-c2ccccc2)c(=O)[nH]1 12%
CCCN(CCC)C(=O)CSc1nc2c(sc(=S)n2-c2ccc(OCC)cc2)c(=O)[nH]1 30.1%
CCOC(=O)c1sc(=S)n(-c2ccccc2)c1N 6.93%
CCOC(=O)CSc1nc2c(sc(=S)n2-c2ccc(OCC)cc2)c(=O)[nH]1 14.5%
CCOc1ccc(-n2c(=S)sc3c(=O)[nH]c(SCC(=O)C(C)(C)C)nc32)cc1 37%
CCOC(=O)CSc1nc2c(sc(=S)n2Cc2ccco2)c(=O)n1-c1ccccc1 6.2%
CCN(CC)C(=O)CSc1nc2c(sc(=S)n2Cc2ccco2)c(=O)n1-c1ccccc1 8.29%
O=S(=O)(c1cc(Cl)cc(Cl)c1)N1CCCC1c1nc2ccccc2s1 (stereo not given) -5.02%
O=C(COc1ncnc2sccc12)Nc1ccc2c(c1)OCCO2 34.8%
COc1ccccc1CNC(=O)COc1ccccc1OC 3.35%
Cc1cccc(NC(=O)Nc2ccc3c(c2)N(C)C(=O)CS3)n1 3.25%
O=c1c2c(-c3ccc(Cl)cc3)csc2ncn1/N=C/c1cccc([N+](=O)[O-])c1O -4.46%
Cc1ccc(N2NC(C)(c3cccs3)NC2=S)cc1 (stereo not given) -1.38%
COc1cc(NC(=O)c2nccnc2N)cc(C(=O)Nc2cccc(C(F)(F)F)c2)c1 -5.13%
O=C(O)c1ccc(Cn2cc(C(F)(F)F)ccc2=O)cc1 -4.03%
O=C(CC1Sc2ccccc2NC1=O)Nc1cccc(-c2nnc3n2CCCCC3)c1 (stereo not given) 3%
O=C(CC1Sc2ccccc2NC1=O)Nc1cccnc1 (stereo not given) 5.83%
O=C(O)c1ccc(NC(=O)C2(c3ccccc3)CCCC2)cc1 3.99%
CC1CCc2c(sc(NC(=O)C3c4ccccc4Oc4ccccc43)c2C(N)=O)C1 (stereo not given) 8.46%
COc1ccc2nc(Nc3sc4c(c3C(N)=O)CCCC4)sc2c1 8.22%
Fc1cccc2sc(Nc3nc4c(F)cccc4s3)nc12 16.7%
COC(=O)Nc1sc2c(c1C(N)=O)CCC(C)C2 (stereo not given) 26.4%
CC(=O)c1ccc(Nc2ccc(-c3ccccc3F)nn2)cc1 28.4%
COC(=O)c1ccccc1NC(=O)C(C)c1ccc([N+](=O)[O-])cc1 (stereo not given) -0.59%
N#C/C(C(=O)NCc1ccccc1)=C1/N=C(NC(=O)c2cccs2)c2ccccc21 5.68%
CCOC(=O)C1=C(C)N=C2SCCC(=O)N2[C@@H]1c1cccs1 3.63%
NC(=O)CC(NC(=O)Cc1cccc2ccccc12)c1ccc(NC2CCC2)c([N+](=O)[O-])c1 (stereo not given) 15%
COC(=O)c1cn(C(=O)c2cccc(C)c2)c2ccccc12 1.71%
Cc1cccc(C(=O)NC(=S)NNC(=O)c2ccc(Cl)cc2)c1 86.2%
Cc1cccc(C(=O)NC(=S)NNC(=O)COc2ccc(Cl)cc2)c1 8.45%
O=C(NNC(=S)NC(=O)c1cccnc1)c1ccc(Cl)cc1 71.2%
Cc1ccc(C(=O)NC(=S)NNC(=O)COc2ccccc2C)cc1 -0.9%
Cc1cccc(NC(=S)NNC(=O)Cc2ccccc2)c1 15.6%
Cc1cccc(C(=O)NC(=S)Nc2ccccc2C(=O)O)c1 3.36%
O=C(NC(=S)NNC(=O)c1ccccc1F)c1cccnc1 5.36%
O=C(Cc1ccccc1)NNC(=S)NC(=O)c1cccnc1 13.8%
O=C(O)c1ccc2c(c1)SC1=NS(=O)(=O)CCN12 -2.18%
CCN1CCN(C(=O)CSc2cc(=O)n(CC)c3ccccc23)CC1 4.46%
CCC(C)NC(=O)CS(=O)Cc1nc(-c2ccccc2C)oc1C (stereo not given) 2.41%
Cn1c(N)c(C(=O)c2ccc(F)cc2F)c(=O)n(C)c1=O 5.53%
COC(=O)[C@H](Cc1ccccc1)NC(=O)O[C@H]1C(=O)c2ccc(OC)cc2O[C@@H]1c1ccc2c(c1)OCO2 -10.7%
CN(C(=O)c1ccc(NC(=O)C2CC=CCC2C(=O)O)cc1)c1ccccc1 (stereo not given) 45.1%
COC(=O)c1ccc(NC(=O)C2C3CCC(C3)C2C(=O)O)cc1 (stereo not given) 39%
CC(=O)Nc1ccc(NC(=O)C2CCCCC2C(=O)O)cc1 (stereo not given) 8.65%
O=C(O)Cc1ccc(NC(=O)C2CC=CCC2C(=O)O)cc1 (stereo not given) 11.1%
CCCOC(=O)c1ccc(NC(=O)C2C3CCC(C3)C2C(=O)O)cc1 (stereo not given) 43.4%
O=C(O)[C@H]1CCCC[C@H]1C(=O)Nc1ccc(Nc2ccccc2)cc1 54.9%
O=C(O)C1CCCCC1C(=O)Nc1ccc(-c2ccccc2)cc1 (stereo not given) 6.02%
CC(=O)Nc1ccc(NC(=O)[C@@H]2CCCC[C@@H]2C(=O)O)cc1 -3.15%
O=C(O)CCSCCCN1C(=O)c2cccc3cccc(c23)C1=O 8.08%
CCCc1cc(=O)[nH]c(SCC(=O)Nc2cc(C)on2)n1 3.41%
Cc1ccc(C2CC(C(F)(F)F)n3nc(C(=O)Nc4c(C)n(C)n(-c5ccccc5)c4=O)cc3N2)cc1 (stereo not given) 2.06%
COc1ccc(NC(=O)c2ccc(-n3c(C)ccc3C)cc2)c(OC)c1 4.59%
Cc1nc(C)c(-c2csc(Nc3ccc(F)cc3)n2)s1 -0.33%
Cc1ccc(Oc2ncc(-c3ccc(Cl)cc3)cn2)cc1 -3.58%
CCOC(=O)N1CCN(c2cc(N)c([N+](=O)[O-])cc2F)CC1 -0.96%
Cc1ccc(C(=O)Nc2ccn(Cc3ccc(F)cc3)n2)o1 2%
COc1ccc(C(=O)Nc2cccc(C(=O)NCc3ccccc3)c2)cc1 3.07%
Oc1ccc(C(c2nnnn2CCc2ccccc2)N2CCN(c3nc4ccccc4s3)CC2)cc1 (stereo not given) 3.87%
CCOC(=O)NCc1ccc(Cl)c(Cl)c1 -9.33%
CC(C)(C)OC(=O)CN1C(=O)C(Sc2n[nH]c(-c3ccccc3)n2)CCc2ccccc21 (stereo not given) 3.43%
CCSc1nc(N)nc(-c2cccs2)c1C#N 5.48%
CN(Cc1ccccc1)Cc1nc2c([nH]1)c(=O)[nH]c(=O)n2C -7.23%
CC(NC(=O)c1cccnc1)C(c1cccs1)N1CCN(C)CC1 (stereo not given) 0.81%
O=C(O)Cc1ccc(NC(=O)C2CCCCC2C(=O)O)cc1 (stereo not given) 19%
CN(C1CCCCC1)S(=O)(=O)c1ccc(NC(=O)C2CCCCC2C(=O)O)cc1 (stereo not given) 44%
CCOC(=O)N1CCN(C(=O)c2ccc(CS(=O)(=O)c3c(Cl)cccc3Cl)o2)CC1 3.87%
CCCCOc1ccc(C(=O)OCC(=O)Nc2cc(C)on2)cc1 2.23%
CCOC(=O)c1c(CSCc2ccccc2)oc2ccc(O)c(CN(C)C)c12 -2.1%
Cc1ccc2c(=O)[nH]c(Cc3ccccc3C(=O)O)nc2c1 2.27%
Cc1ccc(N/N=C2/CCCNC2=O)cc1 40.4%
Cc1ccc(NN=C2c3ccccc3-c3ccccc32)cc1 5.01%
Cc1ccc(N(CC(O)CN2C(=O)NC(C)(C)C2=O)S(=O)(=O)c2ccc(C)cc2)cc1 (stereo not given) -16.4%
O=C(O)c1ccc(N/N=C/c2ccc(-c3ccccc3)cc2)cc1 2.22%
O=C(O)c1ccc(N/N=C/c2ccc(F)c(F)c2)cc1 50.5%
CC(C)(C)c1ccc(/C=N/Nc2cccc(C(=O)O)c2)cc1 12.1%
Fc1ccc(N/N=C/c2ccncc2)c(F)c1 -6.64%
Cc1ccc(/C=N/Nc2ccc(Cl)c(C(=O)O)c2)s1 49.5%
Cc1ccc(/C=N/Nc2cccc(C(=O)O)c2)s1 53.6%
O=C(O)c1ccc(/C=N/NC(=O)c2ccc(F)cc2)cc1 7.3%
O=C(O)c1ccc(/C=N/Nc2cccc(C(F)(F)F)c2)cc1 16.4%
C=CCNC(=O)CN1CCC(NC(=O)c2ccco2)CC1 4.27%
Cc1ccc(/C=N/NC(=O)Cn2cncn2)cc1 2.86%
CC(=O)N1CCN(c2ccc(NC(=O)c3ccc4c(c3)OCO4)cc2)CC1 -9.38%
COc1ccc(C2Nc3ccccc3C(=O)N2c2ccccc2)cc1CN1CCOCC1 (stereo not given) -163%
CC(/C=C/c1ccc2c(c1)OCO2)=N/NC(=O)c1cccnc1 17.2%
Cc1ccc(NNC(=O)c2ccc(Cl)cc2)nn1 17.4%
COc1ccc(/C=N/Nc2ccc(C(=O)O)cc2)cc1OC 25.7%
COc1cc(/C=N/Nc2ccc(C(=O)O)cc2)ccc1O 22.3%
CCOc1ccc(OCC)c(NC(=O)C2CCCN(S(=O)(=O)c3c(C)noc3C)C2)c1 (stereo not given) 3.89%
COc1ccc(OC)c(N/C=C2/CCCCC2=O)c1 5.47%
